We go through 12 compounds from PubChem BioAssay (NCATS).

Each structure is given as a SMILES string. Results filed as inconclusive are left out. Unmarked numbers belong to inactive results. The call rests on the fitted dose curve; in most records, active means well fitted cell-killing curve with a large enough effect; inconclusive means small, poorly fitted or top-dose-only effect, or effect the other way; inactive means no such curve, though single readings can be large or run the other way.

A short description of this assay: MultiTox-Fluor Cytotoxicity Assay - LYMP1-002 - Dead Cells (AID 960).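 Further: 0% = DMSO and 100% = tetraoctylammonium bromide; nearly all actives have a fitted effect of over 60% in size.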 Particulars: LYMP1-002 lymphoblastoid cells, dead-cell protease fluorescence; series mostly up to 46.1 µM; cytotoxicity (dead cells): at the top concentration. An excerpt:
NIH Chemical Genomics Center [NCGC]
NIH Molecular Libraries Screening Centers Network [MLSCN]
National Institutes of Environmental Health Sciences [NIEHS]
National Toxicology Program [NTP]
We have developed a 1536-well cell-based assay for quantitative high throughput screening (qHTS) against a number of cell lines to determine in vitro cytotoxicity of small molecules. This particular assay uses a human lymphoblastoid cell line (LYMP1-002) purchased from Coriell Institute.
NCGC Assay Protocol Summary:
The MultiTox-Fluor Cytotoxicity Assay (Promega) is a homogeneous method to simultaneously measure the relative number of live and dead cells in culture by detecting changes in cell membrane integrity. There are two fluorogenic peptide substrates in the assay reagent. Viable cells are determined when the cell-permeant substrate (GF-AFC) enters the cell and is cleaved by protease from live cells resulting in liberated fluorophore. This live-cell protease activity restricted to viable cells is proportional to cell number. The dead cells are determined by using fluorogenic cell-impermeant peptide substrate (bis-AAF-R110) which cleaved by dead cell proteases leaking from damaged cell membrane.
Using the MultiTox-Fluor Cytotoxicity Assay, the relative number of dead cells was measured in the lymphoblastoid cell line with complete culture medium following compound treatment for 16 hours. The assay was performed in opaque black Kalypsys 1536-well plates. In the screen, tetraoctylammonium bromide was used as positive control. Library compounds were measured for their ability to cause acute toxicity in the cell line, as reflected by an increase in dead cell protease activity, in a concentration-dependent manner. Data were normalized to the controls for basal activity (DMSO only) and 100% stimulation (15 uM tetraoctylammonium bromide). AC50 values were determined from concentration-response data modeled with the standard Hill equation.
qHTS protocol for MultiTox-Fluor Cytotoxicity assay
[Step] [Parameter] [Value] [Description]
1. Reagent; 5 uL; 2500 lymphoblastoid cells/well
2. Time; 5 hr; 37 C incubation
4. Controls; 23 nL; Tetraoctylammonium bromide 6.4pM to 92 uM
5. Time; 16 hr; 37 C incubation
6. Reagent; 5 uL; MuliTox-Fluor Assay reagent
7. Time; 60 min; Room Temperature
8. Detection; dead-cell fluorescence (Ex/Em=485/520); EnVision plate reader
Keywords: cytotoxicity, lymphoblastoid cell line, fluorescence, NTPHTS, NTPHTS_NCGC, NIEHS, EPA, DSSTox, MLSMR, MLSCN, NIH Roadmap, qHTS, NCGC
For `Oc1ccc(Cl)cc1Cc1cc(Cl)ccc1O`, the “cytotoxicity (dead cells)” value is 29.5%. Then `O=C(O)c1ccc(S(=O)(=O)N(Cl)Cl)cc1`, with 12.8%; and `COc1cc([C@H]2Oc3cc([C@H]4Oc5cc(O)cc(O)c5C(=O)[C@@H]4O)ccc3O[C@@H]2CO)ccc1O`, with 6.31%; and `CCOc1ccccc1C(N)=O`, with 9.59%. As for `NC(=O)c1ccccc1O`, the “cytotoxicity (dead cells)” value was -2.72%. As for `OC[C@H]1O[C@@H]2O[C@H]3[C@H](O)[C@@H](O)[C@@H](O[C@H]4[C@H](O)[C@@H](O)[C@@H](O[C@H]5[C@H](O)[C@@H](O)[C@@H](O[C@H]6[C@H](O)[C@@H](O)[C@@H](O[C@H]7[C@H](O)[C@@H](O)[C@@H](O[C@H]8[C@H](O)[C@@H](O)[C@@H](O[C@H]1[C@H](O)[C@H]2O)O[C@@H]8CO)O[C@@H]7CO)O[C@@H]6CO)O[C@@H]5CO)O[C@@H]4CO)O[C@@H]3CO`, the “cytotoxicity (dead cells)” value is -13.5%.

`C/C=C/c1ccc(O)c(OC)c1`: the “cytotoxicity (dead cells)” value was 9.01%.

Regarding `NCCNc1cccc2ccccc12`, the “cytotoxicity (dead cells)” value was 19.2%. Take `CCOc1ccc(NC(C)=O)cc1`: the “cytotoxicity (dead cells)” value is 10.9%.

Regarding `CCCN(CCC)S(=O)(=O)c1ccc(C(=O)O)cc1`, the “cytotoxicity (dead cells)” value was 25.3%.

Regarding `COc1ccc(C(Cl)=C(c2ccc(OC)cc2)c2ccc(OC)cc2)cc1`, the “cytotoxicity (dead cells)” value is 12.6%.

Regarding `COc1ccc(C(=O)c2ccccc2)c(O)c1`, the “cytotoxicity (dead cells)” value was 13.6%.
